# PubChem BioAssay AID504375 (National Center for Advancing Translational Sciences (NCATS), 2011)
# The whole screen tested about 1,600 compounds, of which about 25 (2%) were called active. Not shown: some 7% with an inconclusive outcome. Calls come from the whole dose curve; as a rule, active = well fitted inhibition curve with a large enough effect; inconclusive = small, poorly fitted or top-dose-only effect, or effect the other way; inactive = no such curve, though single readings can be large or run the other way. What follows is part of a selection rich in actives, with near analogues and random picks from the rest. Where a call stands in place of a potency, no number is given.
# Target: Runt-related transcription factor 1 (Homo sapiens) + Core-binding factor subunit beta (Homo sapiens) (UniProt Q01196+Q13951)
# Experiment: qHTS Assay for Compounds Blocking the Interaction Between CBF-beta and RUNX1 for the Treatment of Acute Myeloid Leukemia: Hit Validation with Orthogonal Assay
# Details: CBFbeta-RUNX1 binding orthogonal assay, biochemical; series mostly up to 41 µM
# From the text: NIH Chemical Genomics Center [NCGC]
# NIH Molecular Libraries Probe Production centers Network [MLPCN]
# Assay Submitter (PI): Paul Liu
# Core Binding Factor (CBF) abnormalities are associated with 20-25% of all acute myeloid leukemias (AML), of which 5-10% are further sub classified as acute myelomonocytic leukemia with eosinophilia, also known as M4Eo in the FAB classification scheme. This subtype of leukemia is usually associated with chromosome 16 inversion (p13:q22). Chromosome 16 inversion results in formation of the fusion oncogene CBFB-MYH11, which encodes the fusion protein CBF-beta-SMMHC.
# It has been hypothesized that the interference of CBF-beta and RUNX1 binding could have therapeutic implications for patients with CBF mediated leukemias. We developed a CBF-beta and RUNX1 binding assay in AlphaScreenTM format and optimized it for high throughput screening to search for inhibitors. The goal of this project is to screen MLPCN's compound collection (MLSMR) for identifying the inhibitors of the interaction between CBF-beta and RUNX1 proteins as research probes. If these probes work well in the animal models, the ultimate goal of this project is to development a new drug treatment for this disease.
# This assay can not be used to assess how apparent inhibitors interfere with protein binding, and whether inhibitors specifically bind to either protein. Disruption of this protein-protein interaction, through any mechanism, is the intended target activity.
# The present data set was run to confirm the activity of hits from the primary screen using an orthogonal assay technology for measuring protein-protein interaction disruption.
# A TR-FRET (time resolved fluorescence resonance energy transfer) assay was performed using the same assay buffer, protein concentrations and incubation times as described previously in the AlphaScreen assay, except that terbium (Tb+) labeled anti-his-antibody and XL665 linked streptavidin were used to capture the binding signal. The Tb+ labeled anti-his-antibody captures His(6)-CBF and XL665 linked streptavidin binds to biotin-RUNX1. The binding of RUNX1 to CBFbrings Tb+ and XL665 to proximity resulting in a TR-FRET signal. Briefly, in a white 384-well plate, 10 µl/well of mixture of biotin-RUNX1 and His(6)-CBFwere incubated with 10 µl/well buffer (positive control) or 10 µl/well compounds (negative control) for 20 min followed by an addition of 10 µl/well of Tb+ labeled anti-his(6)-antibody and XL665 linked streptavidin. After 90 min of incubation in the dark, the assay plate was measured in the Envision plate reader using TR-FRET detection mode. For the 1536-well plate format, 3 µl/well mixture of biotin-RUNX1 and His(6)-CBF (30 nM per protein) was incubated with 23 nl/well compound (dissolved in 100% DMSO) or the equivalent DMSO concentration (positive control) for 30 min followed by the addition of 1 µl/well of 0.44 ng Tb+ labeled anti-his(6)-antibody and 5 nM streptavodin-XL665. After 90 min of incubation, the assay plate was measured in the Envision plate reader.
# The TR-FRET assay for detecting interaction between HIV-I Tat and […] was similarly performed with the recombinant full-length HIV-I Tat CLADE B and HIV-I Tat Biotin conjugated proteins supplied by Diatheva (Fano, Italy). Briefly, the His-CBF and Biotin-RUNX1 complex at a working concentration of 83.3 nM per protein were pre-incubated in assay buffer for 10 minutes on ice. Then HIV-I Tat or unlabeled CBF were added to reach final concentrations (Supplementary Figure 4b) and incubated for 5 minutes. Finally anti-His antibody and streptavidin-XL665 at a final concentration of 2.2 ng and 5 nM, respectively, were added to the plate, which was incubated for 1 hr prior to reading on the PerkinElmer Envision plate reader.
# Keywords: MLSMR, MLPCN, NIH Roadmap, qHTS, NCGC, Core binding factor, CBF, CBF-beta, Acute myeloid leukemia
# Potency is the fitted concentration of half-maximal effect.
# Sequence of Runt-related transcription factor 1 (Homo sapiens) + Core-binding factor subunit beta (Homo sapiens) (Q01196 whole entry, looked up): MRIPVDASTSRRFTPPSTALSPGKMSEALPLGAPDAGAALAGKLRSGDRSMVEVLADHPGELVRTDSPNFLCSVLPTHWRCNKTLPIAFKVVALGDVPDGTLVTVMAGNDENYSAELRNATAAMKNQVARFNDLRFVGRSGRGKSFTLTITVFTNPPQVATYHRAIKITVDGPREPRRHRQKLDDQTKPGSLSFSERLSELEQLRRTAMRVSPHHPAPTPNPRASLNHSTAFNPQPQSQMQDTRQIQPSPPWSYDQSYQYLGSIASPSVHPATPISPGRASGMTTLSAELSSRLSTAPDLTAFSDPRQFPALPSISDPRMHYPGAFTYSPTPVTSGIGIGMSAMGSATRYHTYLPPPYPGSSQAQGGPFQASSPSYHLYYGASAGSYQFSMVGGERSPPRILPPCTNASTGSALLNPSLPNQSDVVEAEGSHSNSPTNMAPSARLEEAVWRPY
# Sequence of Runt-related transcription factor 1 (Homo sapiens) + Core-binding factor subunit beta (Homo sapiens) (Q13951 whole entry, looked up): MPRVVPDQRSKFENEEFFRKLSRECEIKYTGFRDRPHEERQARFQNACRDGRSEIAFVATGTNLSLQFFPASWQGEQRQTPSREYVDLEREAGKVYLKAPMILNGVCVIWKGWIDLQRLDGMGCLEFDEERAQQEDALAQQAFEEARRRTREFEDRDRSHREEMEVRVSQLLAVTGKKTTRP
row,SMILES,Potency
1,COC(=O)[C@@H](NC(=O)NC1CCCCC1C)C(C)C (stereo partly drawn),inactive
2,O=C(O)c1ccccc1Sc1ccccc1S(=O)(=O)NC1CCCCC1,inactive
3,COc1ccc(C(=O)Nc2cccnc2Sc2ccc(Cl)cc2)cc1,inactive
4,Cc1cc(C)c2c(N)c(-c3nnc(SCc4ccc(Cl)cc4)n3C)sc2n1,inactive
5,O=C(O)C1CCc2sc3[nH]c(=S)n(-c4ccccc4)c(=O)c3c21 (stereo not drawn),inactive
6,O=[N+]([O-])c1ccc(-c2cn3c(n2)CCC3)cc1,inactive
7,CCN1C/C(=C/c2cccs2)c2nc3ccccc3c(C(=O)O)c2C1,inactive
8,Cc1nc2ccccc2nc1N1CCCC1,inactive
9,COc1ccc(C2=NOC(CNC(=S)N3CCOCC3)C2)cc1 (stereo not drawn),inactive
10,CC(=O)Nc1ccc(NS(=O)(=O)c2ccc(C)cc2)cc1[N+](=O)[O-],inactive
11,O=C1NCCc2c1[nH]c1ccccc21,inactive
12,COc1cc(OC)c(OC)cc1/C=N/NC(=O)CCc1c(C)n[nH]c1C,inactive
13,NC(=O)c1ccc(NC(=O)COC(=O)/C=C/c2ccc3c(c2)OCO3)cc1,inactive
14,O=C(/C=C/c1cn(CC(O)CN2CCOCC2)c2ccccc12)c1cccs1 (stereo not drawn),inactive
15,O=C(CCl)NC1(C(F)(F)F)C(=O)Nc2c1c(=O)[nH]c(=O)n2-c1ccccc1 (stereo not drawn),inactive
16,O=C(NN1C(=O)C2CCCCC2C1=O)c1ccco1 (stereo not drawn),inactive
17,CCOc1ccc(/C(C)=N/NC(=O)Cn2nc([N+](=O)[O-])cc2C)cc1,inactive
18,Cn1cccc1/C=C1\SC(=S)N(NC(=O)c2ccc(F)cc2)C1=O,inactive
19,CCC(=O)Nc1cccc(C(=O)OC)c1,inactive
20,O=C(O)C1Nc2c(O)cc(Cl)c([N+](=O)[O-])c2C2C=CCC12 (stereo not drawn),inactive

row,SMILES,Potency
1,CC1CC(C)(C)NC(=S)O1 (stereo not drawn),inactive
2,O=C(NC(=S)Nc1ccccc1N1CCCC1)c1ccco1,inactive
3,Nc1c(Cl)ncnc1NCC(O)CO (stereo not drawn),inactive
4,NCCc1ccc(O)c(O)c1,inactive
5,Cc1nc2ccc(NC(=S)N3CCOCC3)cc2nc1C,12.6 µM (active)
6,O=C(Nc1ccc(Cl)cc1)NC1CCCCNC1=O (stereo not drawn),inactive
7,Cc1nc2c(c(=O)c3ccccc3n2C)c(=O)n1-c1ccccc1,inactive
8,CCSc1cc(Cl)nc(N)n1,inactive
9,c1ccc2oc(-c3ccn[nH]3)cc2c1,inactive
10,CC(C)Cn1nc(NC(=O)c2cccs2)c2cc3ccccc3nc21,inactive
11,CC(/C=N/n1c(-c2ccccn2)n[nH]c1=S)=C\c1ccccc1,inactive
12,CC(=O)Nc1cccc(OCCCNC(=O)c2cccc3ccccc23)c1,inactive
13,COc1ccc(NS(=O)(=O)c2ccc(Cl)s2)cn1,inactive
14,Cc1nnc(NC(=O)c2ccccc2NC(=O)c2ccccc2)s1,inactive
15,CN(C)c1cc(-c2ccc([N+](=O)[O-])cc2)oc(=O)c1Cl,inactive
16,COc1cc(NCc2ccccc2O)c2ncccc2c1,inactive
17,c1ccc(-c2nnc(-c3ccccn3)nc2NC2CCCCC2)cc1,inactive
18,c1ccc(N2CCOCCOCCOCCOCC2)cc1,inactive
19,CCN(CC)c1ccc(/C=N/N2CCN(Cc3ccccc3Cl)CC2)c(O)c1,inactive
20,Cc1cccc(C)c1NC(=S)N1CCOCC1,inactive

row,SMILES,Potency
1,COc1cccc(N/C(=N/C(=S)Nc2ccc(C)cc2C)Nc2nc(C)cc(C)n2)c1,inactive
2,CCOc1nsc(OCC)n1,inactive
3,Cc1ccccc1NC(=S)Nc1ccccn1,inactive
4,CC(=O)c1ccc(S(=O)(=O)N2Cc3ccccc3CC2C(=O)O)cc1 (stereo not drawn),inactive
5,Cc1cc(C)c(OCC(=O)N(Cc2ccc(N(C)C)cc2)C2CCS(=O)(=O)C2)c(C)c1 (stereo not drawn),inactive
6,Clc1nc(Cl)nc(-c2cn(-c3ccccc3)c3ccccc23)n1,inactive
7,Cc1cc(=O)n2[nH]c(CCC(=O)O)nc2n1,inactive
8,Cc1cc(O)c(C=O)c2c1C(=O)Oc1c(COC(=O)/C=C/C(=O)O)c(O)c(C(=O)O)c(C)c1O2,28.2 µM (active)
9,Cc1ccc(N/N=C(\C#N)C(=N)N2CCCCC2)cc1,inactive
10,CC(=O)N1N=C2c3ccccc3CCC2C1c1cccs1 (stereo not drawn),inactive
11,O=C1CC(N2CCN(S(=O)(=O)c3ccccc3)CC2)C(=O)N1c1ccccc1 (stereo not drawn),inactive
12,C/C(=N\O)C1CC(CC(=O)O)C1(C)C (stereo not drawn),inactive
13,O=C(O)c1cc(O)c2c(c1)[C@H]([C@H]1c3cc(C(=O)O)cc(O)c3C(=O)c3c(O[C@@H]4OC(CO)C(O)C(O)C4O)cccc31)c1cccc(O[C@@H]3OC(CO)C(O)C(O)C3O)c1C2=O (stereo partly drawn),2.51 µM (active)
14,CC(C)N(Cc1ccccc1)C(=O)c1ccc2nsnc2c1,inactive
15,COc1cc(/C=N/n2nnnc2N)cc(OC)c1OC,inactive
16,Cc1nc([N+](=O)[O-])cn1CC(O)c1ccccc1 (stereo not drawn),inactive
17,Cc1nn2c(NCCN(C)C)c3c(nc2c1-c1ccccc1)CCCC3,inactive
18,Cc1cccn(Cc2c(F)cccc2Cl)c1=O,inactive
